A selection: hits, their analogues and other compounds. The true share with any hit is near 1.1%.
MOR-DOR ag: agonists of OPRM1-OPRD1 heterodimerization, primary screen, cell-based, luminescence; cells; Mu-type opioid receptor (Homo sapiens) + Delta-type opioid receptor (Homo sapiens), …; 0.3% of 340,000 active; activation, % at 9.3 µM;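 further: 0% = vehicle-treated cells and 100% = reference agonist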
HTR5A ag: HTR5A agonists in luminescence cell assay, primary screen, counter-screen for OPRM1-OPRD1 heterodimer agonist project, full-deck HTS; cell-based; activation, % at 9.3 µM; 0.61% of 340,000 active; in the data active means activation mostly above about 9.5%, no sharp cut-off; inactive means mostly below about 7.6%;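 further: 0% = cells with vehicle only and 100% = reference agonist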
Target sequence (P47898 whole entry, looked up): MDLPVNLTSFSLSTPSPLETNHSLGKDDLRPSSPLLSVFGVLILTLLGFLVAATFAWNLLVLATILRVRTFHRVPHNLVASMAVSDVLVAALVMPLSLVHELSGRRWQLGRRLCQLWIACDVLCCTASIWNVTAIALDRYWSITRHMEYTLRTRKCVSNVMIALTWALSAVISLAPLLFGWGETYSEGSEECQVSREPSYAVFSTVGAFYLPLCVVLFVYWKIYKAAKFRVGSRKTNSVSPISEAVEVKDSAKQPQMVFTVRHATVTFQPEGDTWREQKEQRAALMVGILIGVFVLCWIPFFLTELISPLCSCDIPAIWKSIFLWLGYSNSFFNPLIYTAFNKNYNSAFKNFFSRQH
OPRM1-OPRD1 inv: inverse agonists of MOR-DOR heterodimerization, primary screen, cell-based, luminescence; Mu-type opioid receptor (Homo sapiens) + Delta-type opioid receptor (Homo sapiens), …; cell-based MOR-DOR heterodimer luminescence, inverse agonism; inhibition, % at 9.3 µM; 0.21% of 340,000 active; in the data active means inhibition above about 22%, passing the limit was not always enough;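 further: 0% = cells with DMSO and 100% = wells without cells with DMSO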
HTR5A inv ctr: HTR5A inverse agonists in luminescence cell assay, primary screen, counter-screen for OPRM1-OPRD1 heterodimer inverse agonist project, full-deck HTS; HTR5A cell line, inverse agonism; 0.083% of 340,000 active; inhibition, % at 9.3 µM; AID 504634, 2011; in the data active means inhibition mostly above about 23%, no sharp cut-off; inactive means mostly below about 18%;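 further: 0% = cells with DMSO and 100% = no-cell wells with DMSO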
OPRM1-D1 ag cf: agonists of MOR-DOR heterodimerization, confirmation, cell-based, luminescence | shares compounds with MOR-DOR ag | cells, luminescence complementation | activation, % at 9.3 µM | 45% of 830 active;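 further: 0% = vehicle-treated cells and 100% = reference agonist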
HTR5A ag ctr2: HTR5A agonists in cells, counter-screen for OPRM1-OPRD1 heterodimer agonist project, cell-based, luminescence; 8% of 830 active; shares compounds with MOR-DOR ag; HTR5A agonist counterscreen; activation, % at 9.3 µM; AID 504905, 2011; in the data active means activation above about 17%;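 further: 0% = vehicle-treated cells and 100% = reference agonist response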
The depositor's hits bear a star; ! = repeats disagree. Unless noted, no stated cut-off is given here; in the data, active means activation above about 18%; inactive means the rest.

COC(=O)c1ccsc1-n1cc(C#N)c(=O)n(C)c1=O was read as MOR-DOR ag 0, HTR5A ag 2, OPRM1-OPRD1 inv 1 and HTR5A inv ctr -6.
CN(C)C(CNC(=O)CSC(=S)N1CCCC1)c1ccccc1 (configuration not stated) was read as MOR-DOR ag 195*, HTR5A ag 1, OPRM1-OPRD1 inv inactive, HTR5A inv ctr -5, OPRM1-D1 ag cf 183* and HTR5A ag ctr2 -4.
`CN1CCS/C1=C/C=C1/SC(=S)N(Cc2ccccc2)C1=O` gave MOR-DOR ag -4, HTR5A ag 0, OPRM1-OPRD1 inv 23 and HTR5A inv ctr 2.
Screening Nc1nonc1-n1nnc(C(=O)N/N=C/c2ccc(OCc3ccccc3)cc2)c1COc1ccc(F)cc1 returned MOR-DOR ag 1, HTR5A ag 1, OPRM1-OPRD1 inv -5 and HTR5A inv ctr 13.
Screening Cc1ccc(COn2c(-c3ccc(Cl)cc3Cl)nc3ncccc32)cc1 returned MOR-DOR ag 77*, HTR5A ag 1, OPRM1-OPRD1 inv -433, HTR5A inv ctr -4, OPRM1-D1 ag cf 1 and HTR5A ag ctr2 35*.
`COc1cc(/C=C2\C(=O)N(C)C(=S)N2C)ccc1O` gave MOR-DOR ag 2, HTR5A ag -3, OPRM1-OPRD1 inv -11 and HTR5A inv ctr 7.
Screening COC(=O)C1=C(C)N(Cc2ccccc2)C(=NCCc2c[nH]c3ccccc23)N[C@H]1c1cccc(C(F)(F)F)c1 returned MOR-DOR ag 22*, HTR5A ag 13, OPRM1-OPRD1 inv -100, HTR5A inv ctr -36, OPRM1-D1 ag cf 1 and HTR5A ag ctr2 2.
Screening CC1(C)COCN1C(=O)c1ccc(C#N)cc1 returned MOR-DOR ag -4, HTR5A ag 5, OPRM1-OPRD1 inv 19 and HTR5A inv ctr -20.
Screening CCOc1cc(C2c3c(oc4ccccc4c3=O)C(=O)N2c2nccs2)ccc1O (configuration not stated) returned MOR-DOR ag 24*, HTR5A ag -4, OPRM1-OPRD1 inv -125, HTR5A inv ctr -32, OPRM1-D1 ag cf 1 and HTR5A ag ctr2 2.
`COc1ccc(CN(C(=O)CSc2nnc(-c3ccc(F)cc3)o2)c2ccc(F)cc2)cc1` gave MOR-DOR ag 3, HTR5A ag 7, OPRM1-OPRD1 inv -14 and HTR5A inv ctr -18.
For Cc1ccc(-c2nnc3c(C(F)(F)F)nc4ccccc4n23)cc1 the results were MOR-DOR ag -4, HTR5A ag 2, OPRM1-OPRD1 inv 20 and HTR5A inv ctr -5.
`Cc1c(CN2CCC(n3nccc3NC(=O)C3CC3)CC2)[nH]c2ccccc12` gave MOR-DOR ag 45*, HTR5A ag 7, OPRM1-OPRD1 inv -242, HTR5A inv ctr 12, OPRM1-D1 ag cf 1 and HTR5A ag ctr2 31*.
For CC1CCN(CC(=O)N2CCCc3c2c(=O)oc2ccc(OCc4ccccc4)cc32)CC1 the results were MOR-DOR ag 27*, HTR5A ag 13*, OPRM1-OPRD1 inv -160, HTR5A inv ctr 23, OPRM1-D1 ag cf 32* and HTR5A ag ctr2 -4.
CN(C)CCCN(C(=O)c1ccc(Br)s1)c1nc2cc3c(cc2s1)OCCO3 was read as MOR-DOR ag 35*, HTR5A ag 1, OPRM1-OPRD1 inv -183, HTR5A inv ctr -2, OPRM1-D1 ag cf 93* and HTR5A ag ctr2 0.
For COC1=CC(=O)c2c(ccc3ncnc(N)c23)C1=O the results were MOR-DOR ag 41*, HTR5A ag 3, OPRM1-OPRD1 inv -180, HTR5A inv ctr -12, OPRM1-D1 ag cf 1 and HTR5A ag ctr2 1.
For Oc1cccc(NC(=S)Nc2ccc(SC(F)F)cc2)c1 the results were MOR-DOR ag 32*, HTR5A ag -7, OPRM1-OPRD1 inv -193, HTR5A inv ctr 19, OPRM1-D1 ag cf 4 and HTR5A ag ctr2 2.
Screening CCOC(=O)C1=C(COC(=O)CNC(=O)c2ccc(Cl)cc2Cl)NC(=O)NC1C (configuration not stated) returned MOR-DOR ag -1, HTR5A ag 2, OPRM1-OPRD1 inv 4 and HTR5A inv ctr 15.
COC(=O)CC1(C(=O)OC)Oc2ccc(Br)cc2C(=O)N1c1ccc(Br)cc1Cl (configuration not stated) was read as MOR-DOR ag 46*, HTR5A ag -3, OPRM1-OPRD1 inv -244, HTR5A inv ctr 0, OPRM1-D1 ag cf 2 and HTR5A ag ctr2 8.
For O=C(COc1ccc(Cl)cc1)NCCSCc1cccc(Cl)c1 the results were MOR-DOR ag -1, HTR5A ag 1, OPRM1-OPRD1 inv 7 and HTR5A inv ctr 11.
CC(c1ccccc1)N1CCC(CNC(=S)Nc2cccc(Cl)c2)C1 (configuration not stated) was read as MOR-DOR ag 19*, HTR5A ag 0, OPRM1-OPRD1 inv -96, HTR5A inv ctr -10, OPRM1-D1 ag cf 1 and HTR5A ag ctr2 28*.
For CN(C)c1cccc(C(=O)NCCCn2ccc3ccccc32)c1 the results were MOR-DOR ag 0, HTR5A ag 1, OPRM1-OPRD1 inv 1 and HTR5A inv ctr -2.
`COC(c1ccccc1)c1nnc(CCC(=O)NCc2cccc(-n3cccn3)c2)o1` (configuration not stated) gave MOR-DOR ag -4, HTR5A ag 0, OPRM1-OPRD1 inv 18 and HTR5A inv ctr -8.
For CCn1cc(CNCc2cn(-c3ccccc3C)nc2-c2ccc(OC)c(F)c2)cn1 the results were MOR-DOR ag 243*, HTR5A ag -4, OPRM1-OPRD1 inv inactive, HTR5A inv ctr 10, OPRM1-D1 ag cf 309* and HTR5A ag ctr2 1.
For O=C1CCN(Cc2ccccc2)CCN1[C@H](COc1ccccc1)Cc1ccccc1 the results were MOR-DOR ag 25*, HTR5A ag 5, OPRM1-OPRD1 inv -140, HTR5A inv ctr 7, OPRM1-D1 ag cf 25* and HTR5A ag ctr2 2.
Screening OC1CCN(c2cc(-c3ccccc3)nc3cc(-c4ccc(F)cc4)nn23)CC1 returned MOR-DOR ag -2, HTR5A ag 1, OPRM1-OPRD1 inv 9 and HTR5A inv ctr -3.
Screening CN(C)S(=O)(=O)c1ccc(-c2csc(N/N=C/c3ccc(O)cc3)n2)cc1 returned MOR-DOR ag 38*, HTR5A ag 11, OPRM1-OPRD1 inv -201, HTR5A inv ctr -30, OPRM1-D1 ag cf 157* and HTR5A ag ctr2 4.
